# Read-outs that look alike come from different tables or passages of the source.
# What was measured:
# Set-up in all cases: species or system human, MV4-11 + K-562 + COLO205 + SK-N-BE2 + OVCAR-8
# ADRBK1 = conditions: read-out: apparent Kd, n = 1
# AKT1 = conditions: read-out: apparent Kd, compound concentrations: 100 nM and 1000 nM (sheet 'Samples'), n = 1
# AKT2 = conditions: read-out: apparent Kd, n = 1
# AKT3 = conditions: read-out: apparent Kd; compound concentrations: 100 nM and 1000 nM (sheet 'Samples'), CATDS: 9.8238280231453798E-2; n = 1
# MAP2K1 = conditions: read-out: apparent Kd; compound concentrations: 100 nM and 1000 nM (sheet 'Samples'), CATDS: 9.2730141301733807E-2; n = 1
# MAP2K2 = conditions: read-out: apparent Kd, n = 1
# MAP4K3 = conditions: read-out: apparent Kd; compound concentrations: 100 nM and 1000 nM (sheet 'Samples'), CATDS: 0.10467989294056; n = 1
# NQO1 = conditions: read-out: apparent Kd; compound concentrations: 100 nM and 1000 nM (sheet 'Samples'), CATDS: 0.121643058614981; n = 1
# RIOK2 = conditions: read-out: apparent Kd; compound concentrations: 100 nM and 1000 nM (sheet 'Samples'), CATDS: 0.103588865131405; n = 1
# TP53RK = conditions: read-out: apparent Kd, n = 1
# CDK4 = conditions: read-out: apparent Kd; compound concentrations:100 nM and 1000 nM (sheet 'Samples'); n = 1
# CDK6 = conditions: read-out: apparent Kd; compound concentrations:100 nM and 1000 nM (sheet 'Samples'); n = 1
# MAPK14 = conditions: read-out: apparent Kd; compound concentrations:100 nM and 1000 nM (sheet 'Samples'); n = 1
# MAPKAPK2 = conditions: read-out: apparent Kd; compound concentrations:100 nM and 1000 nM (sheet 'Samples'); n = 1
# NQO2 = conditions: read-out: apparent Kd; compound concentrations:100 nM and 1000 nM (sheet 'Samples'); n = 1
# PRKCZ = conditions: read-out: apparent Kd; compound concentrations:100 nM and 1000 nM (sheet 'Samples'); n = 1
# GSK3A = conditions: read-out: apparent Kd, n = 1
# MYLK3 = conditions: read-out: apparent Kd; compound concentrations: 100 nM and 1000 nM (sheet 'Samples'), CATDS: 0.30722908276371202; n = 1
# CDC42BPA = conditions: read-out: apparent Kd; compound concentrations:100 nM and 1000 nM (sheet 'Samples'); n = 1
# CDC42BPG = conditions: read-out: apparent Kd; compound concentrations:100 nM and 1000 nM (sheet 'Samples'); n = 1
# CIT = conditions: read-out: apparent Kd; compound concentrations:100 nM and 1000 nM (sheet 'Samples'); n = 1
# GSK3B = conditions: read-out: apparent Kd; compound concentrations:100 nM and 1000 nM (sheet 'Samples'); n = 1
# LATS1 = conditions: read-out: apparent Kd; compound concentrations:100 nM and 1000 nM (sheet 'Samples'); n = 1
# MARK2 = conditions: read-out: apparent Kd; compound concentrations:100 nM and 1000 nM (sheet 'Samples'); n = 1
# MARK3 = conditions: read-out: apparent Kd; compound concentrations:100 nM and 1000 nM (sheet 'Samples'); n = 1
# MARK4 = conditions: read-out: apparent Kd; compound concentrations:100 nM and 1000 nM (sheet 'Samples'); n = 1
# PAK4 = conditions: read-out: apparent Kd; compound concentrations:100 nM and 1000 nM (sheet 'Samples'); n = 1
# PAK6 = conditions: read-out: apparent Kd; compound concentrations:100 nM and 1000 nM (sheet 'Samples'); n = 1
# PKN1 = conditions: read-out: apparent Kd; compound concentrations:100 nM and 1000 nM (sheet 'Samples'); n = 1
# PKN3 = conditions: read-out: apparent Kd; compound concentrations:100 nM and 1000 nM (sheet 'Samples'); n = 1
# PRKACA = conditions: read-out: apparent Kd; compound concentrations:100 nM and 1000 nM (sheet 'Samples'); n = 1
# PRKACB = conditions: read-out: apparent Kd; compound concentrations:100 nM and 1000 nM (sheet 'Samples'); n = 1
# PRKCD = conditions: read-out: apparent Kd; compound concentrations:100 nM and 1000 nM (sheet 'Samples'); n = 1
# PRKCI = conditions: read-out: apparent Kd; compound concentrations:100 nM and 1000 nM (sheet 'Samples'); n = 1
# PRKG1 = conditions: read-out: apparent Kd; compound concentrations:100 nM and 1000 nM (sheet 'Samples'); n = 1
# PRKX = conditions: read-out: apparent Kd; compound concentrations:100 nM and 1000 nM (sheet 'Samples'); n = 1
# ROCK2 = conditions: read-out: apparent Kd; compound concentrations:100 nM and 1000 nM (sheet 'Samples'); n = 1
# RPS6KA4 = conditions: read-out: apparent Kd; compound concentrations:100 nM and 1000 nM (sheet 'Samples'); n = 1
# [1] = compound concentrations:100 nM and 1000 nM (sheet 'Samples')
smiles,measurement,setting,value
N#Cc1c(NC(=O)c2cccc3ccccc23)sc2c1CCCC2 [GW620972X],potency estimated from few doses,"ADRBK1; compound concentrations: 100 nM and 1000 nM (sheet 'Samples'), CATDS: 9.9298321917506205E-2",1570 nM
same,potency estimated from few doses,AKT1; CATDS: 9.2646573747736397E-2,1820 nM
same,potency estimated from few doses,"AKT2; compound concentrations: 100 nM and 1000 nM (sheet 'Samples'), CATDS: 0.116273813691737",1170 nM
same,potency estimated from few doses,AKT3,1610 nM
same,potency estimated from few doses,MAP2K1,1820 nM
same,potency estimated from few doses,"MAP2K2; compound concentrations: 100 nM and 1000 nM (sheet 'Samples'), CATDS: 9.7397505320664393E-2",1640 nM
same,potency estimated from few doses,MAP4K3,1420 nM
same,potency estimated from few doses,NQO1,1080 nM
same,potency estimated from few doses,RIOK2,1440 nM
same,potency estimated from few doses,"TP53RK; compound concentrations: 100 nM and 1000 nM (sheet 'Samples'), CATDS: 8.4192999566122695E-2",2270 nM
Cc1ccccc1-c1cc(-c2c[nH]nc2-c2ccccn2)ccn1 [GW680061X],potency estimated from few doses,ADRBK1; [1],2140 nM
same,potency estimated from few doses,CDK4,1890 nM
same,potency estimated from few doses,CDK6,1960 nM
same,potency estimated from few doses,MAP2K2; [1],2250 nM
same,potency estimated from few doses,MAPK14,993 nM
same,potency estimated from few doses,MAPKAPK2,470 nM
same,potency estimated from few doses,NQO2,1210 nM
same,potency estimated from few doses,PRKCZ,2260 nM
same,potency estimated from few doses,TP53RK; [1],2160 nM
Cn1cc(C2=C(c3cn(-c4ccccc4)c4ccccc34)C(=O)NC2=O)c2ccccc21 [RO0318564-000],potency estimated from few doses,AKT1; CATDS: 1,2080 nM
COc1ccc(C2=C(c3cn(C)c4ccccc34)C(=O)NC2=O)cc1 [RO0317257-000],potency estimated from few doses,"ADRBK1; compound concentrations: 100 nM and 1000 nM (sheet 'Samples'), CATDS: 0.26872629517394703",1840 nM
same,potency estimated from few doses,"GSK3A; compound concentrations: 100 nM and 1000 nM (sheet 'Samples'), CATDS: 0.49410987745455298",529 nM
same,potency estimated from few doses,MYLK3,1310 nM
CCn1c(-c2nonc2N)nc2c(C#CC(C)(C)O)ncc(OCCCCN)c21.CCn1c(-c2nonc2N)nc2c(C#CC(C)(C)O)ncc(OCCCCN)c21.O=C(O)C(F)(F)F.O=C(O)C(F)(F)F [GSK507274A],potency estimated from few doses,AKT2; [1],1440 nM
same,potency estimated from few doses,CDC42BPA,2200 nM
same,potency estimated from few doses,CDC42BPG,1800 nM
same,potency estimated from few doses,CIT,554 nM
same,potency estimated from few doses,GSK3A; [1],328 nM
same,potency estimated from few doses,GSK3B,488 nM
same,potency estimated from few doses,LATS1,83.9 nM
same,potency estimated from few doses,MAPKAPK2,1370 nM
same,potency estimated from few doses,MARK2,440 nM
same,potency estimated from few doses,MARK3,178 nM
same,potency estimated from few doses,MARK4,629 nM
same,potency estimated from few doses,PAK4,30.9 nM
same,potency estimated from few doses,PAK6,99.3 nM
same,potency estimated from few doses,PKN1,191 nM
same,potency estimated from few doses,PKN3,13 nM
same,potency estimated from few doses,PRKACA,787 nM
same,potency estimated from few doses,PRKACB,965 nM
same,potency estimated from few doses,PRKCD,1450 nM
same,potency estimated from few doses,PRKCI,1890 nM
same,potency estimated from few doses,PRKG1,1070 nM
same,potency estimated from few doses,PRKX,54.1 nM
same,potency estimated from few doses,ROCK2,446 nM
same,potency estimated from few doses,RPS6KA4,749 nM

# Reference: article PMC11062922 (Nature Chemical Biology, 2023)
